Experimental data: the supplement of paper PMC8975748
Counter-ions that a name gives are not always drawn.

System: Saccharomyces cerevisiae BY4741 SeMeCo community
Test: z-score of subpopulation abundance vs DMSO median, subpopulation auxotrophic for U; higher = larger share of this subpopulation than in DMSO controls
Conditions: 10 µM; 24 h; SM minimal medium; subpopulation (auxotrophy): U
Procedure: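 Fluorescent four-plasmid SeMeCo (self-establishing metabolically cooperating S. cerevisiae BY4741 community; plasmids pH-mRuby2, pL-mWasabi, pU-eCFP, pM-TagRFP657) was grown 24 h in minimal SM medium with each Selleck FDA-approved drug at 10 µM in 384-well plates. Cells were fixed and imaged by high-content confocal microscopy. For each auxotrophic subpopulation (and the prototroph), a z-score gives the deviation from the DMSO vehicle-control population median.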

| Compound | z-score of subpopulation abundance |
| --- | --- |
| CCN1CCCC1CNC(=O)c1cc(S(=O)(=O)CC)c(N)cc1OC (stereo not given) [Amisulpride] | 0.31 |
| CC(C)Cc1ccc(C(C)C(=O)O)cc1 (stereo not given) [Ibuprofen Lysine] | -3.65 |
| NC(=O)N1c2ccccc2CC(=O)c2ccccc21 [Oxcarbazepine] | 0.16 |
| CS(=O)(=O)c1ccc([C@@H](O)[C@@H](CO)NC(=O)C(Cl)Cl)cc1 [Thiamphenicol] | 0.59 |
| CC(C)n1c(/C=C/C(O)CC(O)CC(=O)O)c(-c2ccc(F)cc2)c2ccccc21 (stereo not given) [Fluvastatin Sodium] | 0.84 |
| Nc1c2c(nc3ccccc13)CCCC2 [Tacrine hydrochloride hydrate] | 0 |
| O=C(O[C@@H]1C[C@@H]2C[C@H]3C[C@H](C1)N2CC3=O)c1c[nH]c2ccccc12 [Dolasetron Mesylate] | 0.89 |
| Cc1nnc(NS(=O)(=O)c2ccc(N)cc2)s1 [Sulfamethizole] | -0.15 |
| CCc1cccc2c3c([nH]c12)C(CC)(CC(=O)O)OCC3 (stereo not given) [Etodolac] | 0.62 |
| CN1C2CCCC1CC(NC(=O)c1nn(C)c3ccccc13)C2 (stereo not given) [Granisetron HCl] | -1.1 |
| Cn1nnnc1SCC1=C(C(=O)O)N2C(=O)[C@@H](NC(=O)[C@H](OC=O)c3ccccc3)[C@H]2SC1 [Cefamandole nafate] | 0.1 |
| O=c1n(CCCN2CCN(c3cccc(Cl)c3)CC2)nc2ccccn12 [Trazodone HCl] | -0.6 |
| O=C(CCCN1CCC(O)(c2ccc(Cl)cc2)CC1)c1ccc(F)cc1 [Haloperidol] | -0.4 |
| CC[C@@H](CO)NCCN[C@@H](CC)CO [Ethambutol 2HCl] | 1.13 |
| Clc1ccc(C(Cn2ccnc2)OCc2csc3c(Cl)cccc23)c(Cl)c1 (stereo not given) [Sertaconazole nitrate] | 0.4 |
| CC[C@H]1OC(=O)[C@H](C)[C@@H](O[C@H]2C[C@@](C)(OC)[C@@H](O)[C@H](C)O2)[C@H](C)[C@@H](O[C@@H]2O[C@H](C)C[C@H](N(C)C)[C@H]2O)[C@](C)(O)C[C@@H](C)CN(C)[C@H](C)[C@@H](O)[C@]1(C)O [Azithromycin] | -0.41 |
| COC(=O)C1=C(C)NC(C)=C(C(=O)OC2CCCN(Cc3ccccc3)C2)C1c1cccc([N+](=O)[O-])c1 (stereo not given) [Benidipine HCl] | -1.06 |
| Cc1cccc(Nc2ccccc2C(=O)O)c1C [Mefenamic Acid] | -0.58 |
| Cn1c(=O)c2c(ncn2CC(O)CO)n(C)c1=O (stereo not given) [Dyphylline] | 0.26 |
| CC(C)NC(=N)NC(=N)Nc1ccc(Cl)cc1 [Proguanil] | 1.07 |

| Compound | z-score of subpopulation abundance |
| --- | --- |
| CC[C@H]1OC(=O)[C@H](C)[C@@H](O[C@H]2C[C@@](C)(OC)[C@@H](O)[C@H](C)O2)[C@H](C)[C@@H](O[C@@H]2O[C@H](C)C[C@H](N(C)C)[C@H]2O)[C@](C)(O)C[C@@H](C)C(=O)[C@H](C)[C@H]2OC(=O)O[C@@]21C [Erythromycin Cyclocarbonate] | 0.09 |
| CC1(C)S[C@@H]2[C@H](NC(=O)[C@H](N)c3ccc(O)cc3)C(=O)N2[C@H]1C(=O)O [Amoxicillin] | 0.14 |
| C#C[C@]1(O)CC[C@H]2[C@@H]3CCc4cc(O)ccc4[C@H]3CC[C@@]21C [Ethinyl Estradiol] | -1.01 |
| C=CCc1ccc(O)c(-c2ccc(O)c(CC=C)c2)c1 [Honokiol] | -1.32 |
| O=C(O)c1cccnc1Nc1cccc(C(F)(F)F)c1 [Niflumic acid] | 0.51 |
| CCCN[C@H]1CCc2nc(N)sc2C1 [Pramipexole] | 0.72 |
| Cc1nccn1CC1CCc2c(c3ccccc3n2C)C1=O (stereo not given) [Ondansetron Hydrochloride Dihydrate] | 1.06 |
| CC1(C)S[C@@H]2[C@H](NC(=O)Cc3ccccc3)C(=O)N2[C@H]1C(=O)O [Benzylpenicillin potassium] | 0.62 |
| CC(=O)[C@H]1CC[C@H]2[C@@H]3CC=C4C[C@@H](O)CC[C@]4(C)[C@H]3CC[C@]12C [Pregnenolone] | -0.89 |
| O=C1[C@H]2CCCC[C@H]2C(=O)N1CCCCN1CCN(c2nsc3ccccc23)CC1 [Perospirone hydrochloride] | 0.1 |
| Nc1ccc(S(=O)(=O)c2ccc(N)cc2)cc1 [Dapson] | 0.04 |
| OCc1ccc(Cl)cc1Cl [2,4-dichlorobenzyl alcohol] | 0.58 |
| CCOC(=O)C1=C(C)NC(C)=C(C(=O)OCC)C1c1ccccc1/C=C/C(=O)OC(C)(C)C [Lacidipine] | -3.36 |
| C[C@]12CC[C@@H]3c4ccc(OC(=O)c5ccccc5)cc4CC[C@H]3[C@@H]1CC[C@@H]2O [Estradiol Benzoate] | -0.43 |
| COc1ccc2c(c1)c(CC(=O)O)c(C)n2C(=O)c1ccc(Cl)cc1 [Indomethacin] | 0.52 |
| OCCOCCN1CCN(C2=Nc3ccccc3Sc3ccccc32)CC1 [Quetiapine Fumarate] | -0.17 |
| Cc1c(S(=O)(=O)O)oc2c1C(=O)C(=O)c1c-2ccc2c1CCCC2(C)C [Tanshinone IIA sulfonate (sodium)] | -1.39 |
| Nc1ccc(C(=O)O)c(O)c1 [4-Aminosalicylic acid] | -3.36 |
| CC(C(=O)O)c1ccc(C(=O)c2cccs2)cc1 (stereo not given) [Suprofen] | -0.1 |
| CNCCC(Oc1ccc(C(F)(F)F)cc1)c1ccccc1 (stereo not given) [Fluoxetine HCl] | 0 |
